According to the supplement of paper PMC12494721:
Counter-ions that a name gives are not always drawn.

Legend:
Conditions in all cases: incubation time: 27 h, anaerobic, 37 °C;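 for the amine columns active = adjusted P below 0.05 in both replicates with a change the same way and a mean fold change under 0.8 or over 1.25; inactive = the rest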
[1] = test system: Clostridium sporogenes DSM 1664; experiment: growth (OD595) fold change vs plate DMSO controls (fold change (ratio)); higher = more growth
Outline: (§1)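 To obtain OD, 595 nm absorbance readings were blank-subtracted, corrected for compound background using 20 µM compound solutions in water, and multiplied by a calibration factor of 5. They came from 96-well mGAM cultures grown anaerobically for 27 h at 37 °C and shaken before reading. Growth is the fold change relative to the median of plate DMSO controls. Two biological replicates were averaged, and fold changes above 1.5 were set to NA.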

Escherichia coli IAI1 [2] = experiment: as above
Outline: as §1

[3] = test system: Klebsiella aerogenes DSM 30053; experiment: as above
Outline: as §1

[4] = test system: Ruminococcus gnavus DSM 108212; experiment: as above
Outline: as §1

[5] = test system: Klebsiella aerogenes DSM 30053; experiment: fold change of Histamine concentration vs plate DMSO controls (fold change (ratio)); higher = more amine produced, active = hit call of the paper (significant change in both replicates, either direction)
Outline: (§2)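 Anaerobic mGAM cultures of four gut bacterial strains were grown at 37 °C for 27 h in 80 µL wells, starting at OD 0.1 before 1:1 dilution. Compounds were at 20 µM final (sweeteners 50 µM). Whole cultures were extracted with cold acetonitrile/methanol containing 0.1% formic acid and centrifuged. Amines were quantified by LC–triple-quadrupole MS (dynamic MRM) against external calibration curves and drift-corrected within batch. Each value is the fold change versus plate DMSO controls, averaged over 2 biological replicates.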

[6] = test system: Clostridium sporogenes DSM 1664; experiment: fold change of Tryptamine concentration vs plate DMSO controls (fold change (ratio)); higher = more amine produced, active = hit call of the paper (significant change in both replicates, either direction)
Outline: as §2

[7] = test system: Ruminococcus gnavus DSM 108212; experiment: as above
Outline: as §2

Escherichia coli IAI1 [8] = experiment: fold change of Putrescine concentration vs plate DMSO controls (fold change (ratio)); higher = more amine produced, active = hit call of the paper (significant change in both replicates, either direction)
Outline: as §2

[9] = test system: Klebsiella aerogenes DSM 30053; experiment: as above
Outline: as §2

Escherichia coli IAI1 [10] = experiment: fold change of Cadaverine concentration vs plate DMSO controls (fold change (ratio)); higher = more amine produced, active = hit call of the paper (significant change in both replicates, either direction)
Outline: as §2

[11] = test system: Klebsiella aerogenes DSM 30053; experiment: as above
Outline: as §2

[12] = test system: Ruminococcus gnavus DSM 108212; experiment: fold change of 2-Phenylethylamine concentration vs plate DMSO controls (fold change (ratio)); higher = more amine produced, active = hit call of the paper (significant change in both replicates, either direction)
Outline: as §2

SMILES	growth [1]	growth (Escherichia coli IAI1 [2])	growth [3]	growth [4]	fold change of Histamine concentration [5]	fold change of Tryptamine concentration [6]	fold change of Tryptamine concentration [7]	fold change of Putrescine concentration (Escherichia coli IAI1 [8])	fold change of Putrescine concentration [9]	fold change of Cadaverine concentration (Escherichia coli IAI1 [10])	fold change of Cadaverine concentration [11]	fold change of 2-Phenylethylamine concentration [12]
Cn1cnc([N+](=O)[O-])c1Sc1ncnc2[nH]cnc12 [Azathioprine] (20 µM)	1.11	1.03	0.993	1.49	0.991 (inactive)	1.04 (inactive)	0.965 (inactive)	0.977 (inactive)	0.99 (inactive)	0.974 (inactive)	0.992 (inactive)	0.984 (inactive)
C[C@@H]1O[C@@H](O[C@H]2[C@H](Oc3cc(O)c(C(=O)CCc4ccc(O)cc4)c(O)c3)O[C@H](CO)[C@@H](O)[C@@H]2O)[C@H](O)[C@H](O)[C@H]1O [Naringin Dihydrochalcone] (50 µM)	1.1	0.965	1.05	1.2	0.958 (inactive)	0.968 (inactive)	1 (inactive)	0.983 (inactive)	0.996 (inactive)	1.13 (inactive)	1.01 (inactive)	0.966 (inactive)
CCn1cc(C(=O)O)c(=O)c2cnc(N3CCNCC3)nc21 [Pipemidic acid] (20 µM)	0.963	0	0.465	1.01	0.949 (inactive)	1.01 (inactive)	0.93 (inactive)	0.313 (active)	1.06 (inactive)	1.81 (active)	1.01 (inactive)	0.934 (inactive)
Cc1ccc(-c2cc(C(F)(F)F)nn2-c2ccc(S(N)(=O)=O)cc2)cc1 [Celecoxib] (20 µM)	0.912	1.03	1	1.11	1.09 (inactive)	0.967 (inactive)	0.927 (inactive)	1.03 (inactive)	0.991 (inactive)	1.06 (inactive)	0.99 (inactive)	0.87 (inactive)
CN(C)CC/C=C1/c2ccccc2Sc2ccc(Cl)cc21 [Chlorprothixene hydrochloride] (20 µM)	1.03	0.991	1.01	0.904	0.956 (inactive)	0.997 (inactive)	0.87 (inactive)	0.959 (inactive)	0.996 (inactive)	1.03 (inactive)	1.02 (inactive)	0.942 (inactive)
CN1[C@@H]2CC[C@H]1C[C@@H](OC(c1ccccc1)c1ccccc1)C2 [Benztropine mesylate] (20 µM)	1.11	0.99	0.975	1	1.09 (inactive)	1.03 (inactive)	0.964 (inactive)	1.03 (inactive)	1.03 (inactive)	1.05 (inactive)	0.995 (inactive)	1 (inactive)
CC1CC(OC(=O)C(O)c2ccccc2)CC(C)(C)C1 (stereo not drawn) [Cyclandelate] (20 µM)	0.937	1.02	1.04	1.02	0.997 (inactive)	1.04 (inactive)	1.03 (inactive)	0.959 (inactive)	1.02 (inactive)	1.02 (inactive)	1.01 (inactive)	1.03 (inactive)
CN(C)CCCN1c2ccccc2CCc2ccc(Cl)cc21 [Clomipramine hydrochloride] (20 µM)	1.07	0.978	0.972	0.705	1.04 (inactive)	1.04 (inactive)	0.823 (inactive)	0.997 (inactive)	1.03 (inactive)	1.06 (inactive)	0.985 (inactive)	0.82 (inactive)
O=C(N[C@H](CO)[C@H](O)c1ccc([N+](=O)[O-])cc1)C(Cl)Cl [Chloramphenicol] (20 µM)	1.25	0.0503	0.0799	1.08	0.0535 (active)	0.64 (inactive)	0.168 (active)	0.245 (active)	0.512 (active)	0.0844 (active)	0.383 (active)	0.182 (active)
CN(C)[C@@H]1C(=O)C(C(=O)NCNCCCC[C@H](N)C(=O)O)=C(O)[C@@]2(O)C(=O)C3=C(O)c4c(O)cccc4[C@@](C)(O)[C@H]3C[C@@H]12 [Lymecycline] (20 µM)	0.746	1.23	0.995	0.941	1.05 (inactive)	0.933 (inactive)	0.996 (inactive)	1.2 (inactive)	1.03 (inactive)	1.11 (inactive)	0.999 (inactive)	1.02 (inactive)
CN1CCC[C@@H]1Cc1c[nH]c2ccc(CCS(=O)(=O)c3ccccc3)cc12 [Eletriptan] (20 µM)	0.866	1.04	0.965	0.979	1.05 (inactive)	1.05 (inactive)	1.02 (inactive)	1.08 (inactive)	0.973 (inactive)	0.955 (inactive)	0.994 (inactive)	1.05 (inactive)
CCc1c(C)[nH]c2c1C(=O)C(CN1CCOCC1)CC2 (stereo not drawn) [Molindone hydrochloride] (20 µM)	0.781	1.07	1	1.1	1.02 (inactive)	1.02 (inactive)	1.07 (inactive)	1.03 (inactive)	0.987 (inactive)	0.906 (inactive)	1.01 (inactive)	1.08 (inactive)
CC(C)c1c(C(=O)Nc2ccccc2)c(-c2ccccc2)c(-c2ccc(F)cc2)n1CC[C@@H](O)C[C@@H](O)CC(=O)O [Atorvastatin] (20 µM)	1.02	1.03	1	1.28	1.15 (inactive)	1.01 (inactive)	1 (inactive)	1.01 (inactive)	1.02 (inactive)	0.984 (inactive)	0.998 (inactive)	1.02 (inactive)
OC(Cn1cncn1)(Cn1cncn1)c1ccc(F)cc1F [Fluconazole] (20 µM)	0.908	0.984	1.01	1.04	0.956 (inactive)	1.05 (inactive)	1.01 (inactive)	0.989 (inactive)	1.01 (inactive)	1.01 (inactive)	1.02 (inactive)	0.959 (inactive)
CC1=C(CC(=O)O)c2cc(F)ccc2/C1=C\c1ccc([S+](C)[O-])cc1 (stereo not drawn) [Sulindac] (20 µM)	1.15	1.08	1.02	1.3	0.931 (inactive)	1.04 (inactive)	1.03 (inactive)	1.02 (inactive)	0.951 (inactive)	0.995 (inactive)	1.02 (inactive)	1 (inactive)
CCOC(=O)C1=C(C)NC(C)=C(C(=O)OCC)C1c1ccccc1/C=C/C(=O)OC(C)(C)C [Lacidipine] (20 µM)	1.03	0.928	0.929	1.12	1.13 (inactive)	0.849 (inactive)	0.944 (inactive)	0.962 (inactive)	1.03 (inactive)	1.01 (inactive)	0.979 (inactive)	0.955 (inactive)
CC(C(O)c1ccc(O)cc1)N1CCC(Cc2ccccc2)CC1 (stereo not drawn) [Ifenprodil tartrate] (20 µM)	1.02	1.12	1.03	0.985	0.977 (inactive)	1.02 (inactive)	1.03 (inactive)	1.08 (inactive)	0.973 (inactive)	0.947 (inactive)	1 (inactive)	0.992 (inactive)
C[C@]12CC[C@@H]3c4ccc(OS(=O)(=O)O)cc4CC[C@H]3[C@@H]1CCC2=O [Estropipate piperazine salt] (20 µM)	1.04	1.01	1.01	1.21	0.996 (inactive)	0.974 (inactive)	0.96 (inactive)	1.04 (inactive)	0.985 (inactive)	0.947 (inactive)	0.993 (inactive)	0.89 (inactive)
C=C1C[C@@]23CC[C@H]4[C@@](C)(CCC[C@@]4(C)C(=O)O[C@@H]4O[C@H](CO)[C@@H](O)[C@H](O)[C@H]4O)[C@@H]2CC[C@]1(O[C@@H]1O[C@H](CO)[C@@H](O)[C@H](O)[C@H]1O[C@@H]1O[C@H](CO)[C@@H](O)[C@H](O)[C@H]1O)C3 [Stevioside] (50 µM)	0.957	1	0.995	0.976	0.984 (inactive)	0.986 (inactive)	0.947 (inactive)	0.989 (inactive)	0.863 (inactive)	1.04 (inactive)	1.1 (inactive)	0.971 (inactive)
Cc1ncc([N+](=O)[O-])n1CC(O)CCl (stereo not drawn) [Ornidazole] (20 µM)	0.007	0.984	1.04	0.0518	0.885 (inactive)	0.00845 (active)	0.0747 (active)	0.976 (inactive)	0.986 (inactive)	0.962 (inactive)	1.02 (inactive)	0.0499 (active)
O=C(O)CCCC[C@@H]1SC[C@@H]2NC(=O)N[C@@H]21 [Biotin] (20 µM)	1.02	0.975	0.981	1.12	1.02 (inactive)	0.954 (inactive)	1.03 (inactive)	0.982 (inactive)	1.02 (inactive)	1.01 (inactive)	0.997 (inactive)	1.06 (inactive)
CCC1(c2ccccc2)NC(=O)N(C)C1=O (stereo not drawn) [Mephenytoin] (20 µM)	0.908	1.05	1.11	1.14	0.905 (inactive)	1.09 (inactive)	1.02 (inactive)	1.06 (inactive)	1.02 (inactive)	1.01 (inactive)	1.02 (inactive)	1.03 (inactive)
CC(C)Cc1ccc(C(C)C(=O)OCc2ccccn2)cc1 (stereo not drawn) [Ibuprofen Piconol] (20 µM)	0.967	1	0.98	1.13	1.01 (inactive)	1.01 (inactive)	1.1 (inactive)	1 (inactive)	1.01 (inactive)	0.983 (inactive)	0.996 (inactive)	1.15 (inactive)
COc1cc(OC)c(C(=O)CCCN2CCCC2)c(OC)c1 [Buflomedil hydrochloride] (20 µM)	1.11	1.03	0.965	0.743	1.08 (inactive)	1.08 (inactive)	1.03 (inactive)	1.04 (inactive)	1.02 (inactive)	1.03 (inactive)	0.997 (inactive)	0.992 (inactive)
